{"source": "ChEMBL document CHEMBL2218924", "about": "“A broad activity screen in support of a chemogenomic map for kinase signalling research and drug discovery” (Biochem J, 2013)", "key": {"[1]": {"molecular_target": "T1, Serine/threonine-protein kinase TBK1 (Homo sapiens) (UniProt Q9UHD2)", "T1 sequence (whole entry)": "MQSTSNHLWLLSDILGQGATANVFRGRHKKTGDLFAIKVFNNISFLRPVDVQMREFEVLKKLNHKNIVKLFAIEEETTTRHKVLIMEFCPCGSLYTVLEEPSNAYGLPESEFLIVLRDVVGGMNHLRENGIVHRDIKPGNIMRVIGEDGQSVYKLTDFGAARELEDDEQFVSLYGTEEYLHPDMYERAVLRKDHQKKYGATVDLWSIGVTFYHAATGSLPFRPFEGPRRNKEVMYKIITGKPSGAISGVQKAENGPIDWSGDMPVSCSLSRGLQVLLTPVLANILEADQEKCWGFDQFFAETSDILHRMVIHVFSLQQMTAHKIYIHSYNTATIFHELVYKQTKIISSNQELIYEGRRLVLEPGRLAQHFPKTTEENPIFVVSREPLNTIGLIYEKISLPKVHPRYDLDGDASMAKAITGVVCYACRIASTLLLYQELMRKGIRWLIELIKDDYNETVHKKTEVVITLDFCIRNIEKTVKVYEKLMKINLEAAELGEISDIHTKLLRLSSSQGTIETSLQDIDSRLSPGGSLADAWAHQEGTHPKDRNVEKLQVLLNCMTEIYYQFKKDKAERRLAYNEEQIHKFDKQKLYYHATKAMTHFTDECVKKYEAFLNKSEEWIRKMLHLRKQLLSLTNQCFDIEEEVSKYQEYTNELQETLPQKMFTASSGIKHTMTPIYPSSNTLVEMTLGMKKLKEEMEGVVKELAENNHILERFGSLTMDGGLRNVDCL", "settings": "at 10 µM"}, "[2]": {"molecular_target": "T2, TGF-beta receptor type-1 (Homo sapiens) (UniProt P36897)", "T2 sequence (whole entry)": "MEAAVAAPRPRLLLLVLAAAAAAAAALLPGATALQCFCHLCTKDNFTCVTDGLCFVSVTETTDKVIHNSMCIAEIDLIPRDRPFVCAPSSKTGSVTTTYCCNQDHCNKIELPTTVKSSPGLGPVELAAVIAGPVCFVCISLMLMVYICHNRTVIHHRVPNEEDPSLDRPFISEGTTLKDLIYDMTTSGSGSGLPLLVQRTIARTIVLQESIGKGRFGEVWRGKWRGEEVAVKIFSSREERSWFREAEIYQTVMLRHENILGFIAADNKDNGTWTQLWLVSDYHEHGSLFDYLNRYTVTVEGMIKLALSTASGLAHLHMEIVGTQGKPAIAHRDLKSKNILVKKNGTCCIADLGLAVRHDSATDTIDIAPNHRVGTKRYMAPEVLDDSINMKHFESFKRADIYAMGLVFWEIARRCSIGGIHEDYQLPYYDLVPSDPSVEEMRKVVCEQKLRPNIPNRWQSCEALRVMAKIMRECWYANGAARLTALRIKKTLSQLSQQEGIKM", "settings": "at 1 µM"}, "[3]": {"molecular_target": "T2, TGF-beta receptor type-1 (Homo sapiens)", "settings": "at 10 µM"}, "[4]": {"molecular_target": "Insulin-like growth factor 1 receptor (Homo sapiens) (UniProt P08069)", "sequence (P08069 31-736 limits assumed)": "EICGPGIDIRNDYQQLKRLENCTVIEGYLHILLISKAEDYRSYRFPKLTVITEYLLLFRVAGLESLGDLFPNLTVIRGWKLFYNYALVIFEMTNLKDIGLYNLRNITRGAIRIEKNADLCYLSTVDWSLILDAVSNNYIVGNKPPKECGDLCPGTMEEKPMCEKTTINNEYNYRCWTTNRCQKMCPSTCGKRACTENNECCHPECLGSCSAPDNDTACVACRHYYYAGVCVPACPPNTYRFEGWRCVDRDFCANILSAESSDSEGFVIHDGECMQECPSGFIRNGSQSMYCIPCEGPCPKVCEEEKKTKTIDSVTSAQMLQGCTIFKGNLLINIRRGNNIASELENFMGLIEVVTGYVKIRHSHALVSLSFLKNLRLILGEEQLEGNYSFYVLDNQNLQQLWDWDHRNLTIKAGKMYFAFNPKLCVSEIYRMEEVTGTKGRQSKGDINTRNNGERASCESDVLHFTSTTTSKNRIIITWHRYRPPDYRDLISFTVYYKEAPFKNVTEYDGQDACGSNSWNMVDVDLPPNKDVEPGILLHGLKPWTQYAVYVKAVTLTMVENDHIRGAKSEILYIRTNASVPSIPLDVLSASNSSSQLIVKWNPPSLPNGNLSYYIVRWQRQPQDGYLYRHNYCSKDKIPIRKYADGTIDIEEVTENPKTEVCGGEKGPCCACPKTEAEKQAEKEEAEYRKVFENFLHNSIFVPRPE", "sequence (P08069 741-1367 limits assumed)": "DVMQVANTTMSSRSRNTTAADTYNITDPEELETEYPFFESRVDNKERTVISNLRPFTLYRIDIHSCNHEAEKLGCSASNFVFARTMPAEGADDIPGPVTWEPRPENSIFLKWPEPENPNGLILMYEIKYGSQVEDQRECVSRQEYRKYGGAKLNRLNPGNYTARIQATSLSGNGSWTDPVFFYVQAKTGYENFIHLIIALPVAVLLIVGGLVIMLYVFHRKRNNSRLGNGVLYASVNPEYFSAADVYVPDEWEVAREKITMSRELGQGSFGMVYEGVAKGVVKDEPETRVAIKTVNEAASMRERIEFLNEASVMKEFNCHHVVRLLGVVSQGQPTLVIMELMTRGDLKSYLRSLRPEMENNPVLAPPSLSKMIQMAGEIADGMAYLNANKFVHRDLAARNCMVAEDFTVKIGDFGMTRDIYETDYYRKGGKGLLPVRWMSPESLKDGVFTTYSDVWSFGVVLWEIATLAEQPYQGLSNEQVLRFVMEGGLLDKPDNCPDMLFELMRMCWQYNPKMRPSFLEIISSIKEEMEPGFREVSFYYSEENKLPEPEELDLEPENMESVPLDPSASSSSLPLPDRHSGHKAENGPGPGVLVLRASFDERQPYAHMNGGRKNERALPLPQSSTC", "settings": "at 1 µM"}, "[5]": {"molecular_target": "Insulin-like growth factor 1 receptor (Homo sapiens) (UniProt P08069)", "settings": "at 10 µM"}, "[6]": {"molecular_target": "T3, Inhibitor of nuclear factor kappa-B kinase subunit alpha (Homo sapiens) (UniProt O15111)", "T3 sequence (whole entry)": "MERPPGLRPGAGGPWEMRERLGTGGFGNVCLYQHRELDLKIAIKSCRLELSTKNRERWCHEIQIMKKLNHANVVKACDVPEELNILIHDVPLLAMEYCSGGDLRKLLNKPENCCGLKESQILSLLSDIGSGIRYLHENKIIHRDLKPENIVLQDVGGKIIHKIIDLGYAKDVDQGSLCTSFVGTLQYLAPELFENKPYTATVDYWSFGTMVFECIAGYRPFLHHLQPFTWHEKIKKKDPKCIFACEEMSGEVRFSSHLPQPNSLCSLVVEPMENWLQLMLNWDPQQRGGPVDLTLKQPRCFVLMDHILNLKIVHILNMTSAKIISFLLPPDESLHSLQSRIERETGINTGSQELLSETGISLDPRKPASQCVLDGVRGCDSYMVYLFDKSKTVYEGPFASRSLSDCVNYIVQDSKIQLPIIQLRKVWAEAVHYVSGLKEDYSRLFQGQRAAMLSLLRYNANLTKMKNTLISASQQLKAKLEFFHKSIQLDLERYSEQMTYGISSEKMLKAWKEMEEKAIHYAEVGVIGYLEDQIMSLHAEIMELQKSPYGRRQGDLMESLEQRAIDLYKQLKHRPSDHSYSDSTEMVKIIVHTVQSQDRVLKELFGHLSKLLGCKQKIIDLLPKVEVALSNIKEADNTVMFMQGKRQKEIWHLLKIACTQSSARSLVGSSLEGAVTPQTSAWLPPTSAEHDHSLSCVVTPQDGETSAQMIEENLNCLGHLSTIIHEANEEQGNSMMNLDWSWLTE", "settings": "at 1 µM"}, "[7]": {"molecular_target": "T3, Inhibitor of nuclear factor kappa-B kinase subunit alpha (Homo sapiens)", "settings": "at 10 µM"}, "[8]": {"molecular_target": "T4, Inhibitor of nuclear factor kappa-B kinase subunit beta (Homo sapiens) (UniProt O14920)", "T4 sequence (whole entry)": "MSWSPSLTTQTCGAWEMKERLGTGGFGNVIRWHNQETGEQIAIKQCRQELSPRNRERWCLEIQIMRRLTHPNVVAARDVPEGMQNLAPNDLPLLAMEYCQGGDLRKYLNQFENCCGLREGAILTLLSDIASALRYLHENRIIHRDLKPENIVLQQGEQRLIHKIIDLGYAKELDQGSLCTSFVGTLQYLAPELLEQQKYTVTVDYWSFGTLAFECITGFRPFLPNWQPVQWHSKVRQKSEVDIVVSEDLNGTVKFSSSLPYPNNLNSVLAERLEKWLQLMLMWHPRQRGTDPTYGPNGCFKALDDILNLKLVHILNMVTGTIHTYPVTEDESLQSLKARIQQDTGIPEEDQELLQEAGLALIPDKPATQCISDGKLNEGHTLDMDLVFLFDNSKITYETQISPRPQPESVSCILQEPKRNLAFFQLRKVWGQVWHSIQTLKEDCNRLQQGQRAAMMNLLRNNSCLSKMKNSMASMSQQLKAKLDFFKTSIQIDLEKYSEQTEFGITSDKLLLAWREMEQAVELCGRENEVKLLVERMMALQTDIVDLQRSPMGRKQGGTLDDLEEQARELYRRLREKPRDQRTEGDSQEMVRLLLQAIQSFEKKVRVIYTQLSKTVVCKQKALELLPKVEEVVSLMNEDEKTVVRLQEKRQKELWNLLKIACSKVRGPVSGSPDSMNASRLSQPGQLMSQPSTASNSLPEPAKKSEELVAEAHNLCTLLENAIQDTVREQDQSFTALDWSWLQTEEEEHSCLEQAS", "settings": "at 10 µM"}, "[9]": {"molecular_target": "Insulin receptor (Homo sapiens) (UniProt P06213)", "sequence (P06213 28-758 limits assumed)": "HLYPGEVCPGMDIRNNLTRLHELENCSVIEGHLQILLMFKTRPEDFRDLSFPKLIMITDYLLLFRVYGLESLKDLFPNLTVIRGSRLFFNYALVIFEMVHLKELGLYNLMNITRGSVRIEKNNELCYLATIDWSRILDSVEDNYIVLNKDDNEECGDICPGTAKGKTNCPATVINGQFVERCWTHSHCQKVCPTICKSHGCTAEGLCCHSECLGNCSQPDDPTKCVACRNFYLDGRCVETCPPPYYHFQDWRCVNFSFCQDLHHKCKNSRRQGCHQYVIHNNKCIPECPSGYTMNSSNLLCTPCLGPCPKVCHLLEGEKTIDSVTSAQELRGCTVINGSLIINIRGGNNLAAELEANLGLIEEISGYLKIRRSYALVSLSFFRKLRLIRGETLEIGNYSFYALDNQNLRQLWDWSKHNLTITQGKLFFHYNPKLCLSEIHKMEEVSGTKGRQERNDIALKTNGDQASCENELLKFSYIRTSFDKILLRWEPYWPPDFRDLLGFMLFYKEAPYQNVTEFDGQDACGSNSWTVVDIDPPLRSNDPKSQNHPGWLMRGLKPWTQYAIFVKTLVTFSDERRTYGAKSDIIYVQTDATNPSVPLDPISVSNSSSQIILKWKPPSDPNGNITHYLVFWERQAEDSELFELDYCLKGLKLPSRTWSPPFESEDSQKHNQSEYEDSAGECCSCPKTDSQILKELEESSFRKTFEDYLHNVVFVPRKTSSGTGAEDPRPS", "sequence (P06213 763-1382 limits assumed)": "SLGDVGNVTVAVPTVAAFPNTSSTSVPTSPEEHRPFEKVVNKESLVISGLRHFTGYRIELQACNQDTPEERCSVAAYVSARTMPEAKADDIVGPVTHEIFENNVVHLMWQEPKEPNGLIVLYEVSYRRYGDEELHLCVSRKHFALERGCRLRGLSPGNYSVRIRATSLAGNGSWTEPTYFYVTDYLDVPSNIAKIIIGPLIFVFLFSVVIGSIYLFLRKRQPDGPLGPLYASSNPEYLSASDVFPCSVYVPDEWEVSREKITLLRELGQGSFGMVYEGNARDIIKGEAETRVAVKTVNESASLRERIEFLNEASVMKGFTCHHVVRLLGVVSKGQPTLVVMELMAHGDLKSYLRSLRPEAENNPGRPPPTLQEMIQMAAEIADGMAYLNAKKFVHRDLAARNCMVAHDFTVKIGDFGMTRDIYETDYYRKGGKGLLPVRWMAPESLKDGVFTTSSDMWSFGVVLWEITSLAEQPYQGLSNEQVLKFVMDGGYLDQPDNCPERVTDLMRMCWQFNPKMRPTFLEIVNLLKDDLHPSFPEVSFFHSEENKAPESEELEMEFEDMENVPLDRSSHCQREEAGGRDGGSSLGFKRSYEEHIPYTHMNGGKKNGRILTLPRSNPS", "settings": "at 1 µM"}}}
{"smiles": "Nc1ncnc2c1c(-c1ccc(Oc3ccccc3)cc1)cn2C1CCCC1", "values": [{"measurement": "residual activity", "setting": "[1]", "result": 54, "unit": "%"}, {"measurement": "residual activity", "setting": "[2]", "result": 76, "unit": "%"}, {"measurement": "residual activity", "setting": "[3]", "result": 72, "unit": "%"}, {"measurement": "residual activity", "setting": "[4]", "result": 100, "unit": "%"}, {"measurement": "residual activity", "setting": "[5]", "result": 58, "unit": "%"}, {"measurement": "residual activity", "setting": "[6]", "result": 104, "unit": "%"}, {"measurement": "residual activity", "setting": "[7]", "result": 103, "unit": "%"}, {"measurement": "residual activity", "setting": "[8]", "result": 91, "unit": "%"}, {"measurement": "residual activity", "setting": "[9]", "result": 96, "unit": "%"}]}
